The results in this text go back to PubChem BioAssay (NCI).

Common to all, as to test: NCI-60 one-dose screen, 48 h (100 = growth as untreated, 0 = no growth, -100 = all killed)
What all share (details): 10 µM

Assay [1] relates to SR leukemia.
Assay [2] deals with RPMI-8226 leukemia.
Assay [3] has as its system OVCAR-8 ovarian.
The subject of assay [4] is OVCAR-5 ovarian.
Assay [5] relates to OVCAR-4 ovarian.
The test system of assay [6] is SK-OV-3 ovarian.
Assay [7] relates to IGROV1 ovarian.
Assay [8] concerns OVCAR-3 ovarian.
In assay [9] the test system is HS 578T breast.
For assay [10], the system named is NCI/ADR-RES ovarian.
The subject of assay [11] is T-47D breast.
The subject of assay [12] is BT-549 breast.
In assay [13] the test system is MDA-MB-435 melanoma.
Assay [14] deals with SW-620 colon.
Assay [15] relates to MCF7 breast.
Assay [16] has as its system HCT-116 colon.
In assay [17] the test system is HCC-2998 colon.
Assay [18] has as its system KM12 colon.
Assay [19] has as its system MDA-MB-468 breast.

Molecules are shown by their SMILES. About 83,000 compounds went through this panel and 20% of them were active in at least one assay; those are over-represented in the sample as a whole.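 Compound tested at a single concentration for 48 hours in 96-well plates; a percent growth value below 10 was scored as active.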 Values without a mark were called inactive. Activity calls are given as the source filed them.

`Nc1cc(-c2cccc(C(=O)NCc3ccc4c(c3)OCO4)c2)ccn1`: the growth in assay [1] is 76.1%; in [2] it was 80.6%; in assay [3], 103%; in assay [4], 121%; in assay [5], 90.1%; in assay [6], 107%. The growth in assay [7] is 112%; in assay [8] it was 98.5%; in assay [9] it was 94.4%; in assay [10] it was 88.5%; in assay [11], 77.4%; in [12], 96.8%. In addition, the growth in assay [13] was 102%; in [14] it was 110%; in assay [15], 86.5%; in assay [16], 95.1%; in assay [17], 103%; in assay [18], 106%. Further, the growth in assay [19] is 88.1%.

For the compound `COc1ccc(NC(=O)CSc2nnc(-c3ccc4nc(-c5ccc(Cl)cc5)[nH]c4c3)o2)cc1`, the growth in assay [1] is 43.5%; in assay [2], 56.5%; in assay [3], 14.1%; in [4] it was 79.9%; in assay [5], -2.09% (active); in [6] it was 101%. Further, the growth was 78.4% in assay [7]; 55.3% in assay [8]; 35.2% in [9]; 81.3% in [10]; 96.7% in assay [11]; 29.9% in [12]. The growth in assay [13] is -7.51% (active); in assay [14] it was 1.97% (active); in assay [15] it was 17.1%; in [17] it was 111%; in assay [18] it was 60.4%; in assay [19] it was 90.8%.

Consider `O=C(N=Nc1c(O)[nH]c2ccc(Br)cc12)c1ccc2nc(-c3ccccc3)[nH]c2c1`, for which the growth in [1] was -5.76% (active); in [2], -4.88% (active); in assay [3], -94.5% (active); in [4] it was -5.18% (active); in assay [5], -92.1% (active); in assay [6], -54.9% (active). Moreover, the growth is -39% (active) in assay [7]; -69.7% (active) in [8]; -25.9% (active) in assay [9]; 76.7% in [10]; -67.4% (active) in [11]; -71% (active) in [12]. The growth was -88.9% (active) in [13]; -60% (active) in assay [14]; -53.4% (active) in [15]; -28.3% (active) in assay [16]; -78% (active) in assay [17]; 2.92% (active) in [18]. Also, the growth in assay [19] was -85.8% (active).

`CCCn1c(=O)c2[nH]c(-c3ccc(OCc4nc5ccc(C(F)(F)F)cc5[nH]4)cc3)nc2n(CCC)c1=O`: the growth is 24.6% in assay [1]; 28.1% in assay [2]; -7.74% (active) in assay [3]; 82.3% in assay [4]; 60% in [5]; 90.7% in assay [6]. The growth is 62.7% in assay [7]; 52.5% in assay [8]; 33.4% in assay [9]; 55.8% in assay [10]; 33.2% in assay [11]; 41.7% in assay [12]. Also, the growth in assay [13] was 63%; in assay [14], 70%; in assay [15] it was 28.3%; in assay [16], 25.2%; in assay [17], 76.7%; in assay [19], 30.8%.

For the compound `C=C1CCC2C3(C)COC(c4ccccc4F)OC3CCC2(C)C1C/C=C1/C(=O)OCC1O` (stereo unspecified), the growth in assay [1] was 11.6%; in assay [2] it was 13.4%; in [3], -54.3% (active); in assay [4], -42.8% (active); in [5], 22.2%; in assay [6], 26.3%. Also, the growth is -45.8% (active) in [7]; -79.1% (active) in assay [8]; -0.635% (active) in assay [9]; -23% (active) in [10]; -50.4% (active) in assay [11]; -82.1% (active) in assay [12]. Moreover, the growth in assay [13] was 4.59% (active); in assay [14] it was -68.5% (active); in [15] it was -26.5% (active); in assay [16] it was -67.8% (active); in assay [17], -73.5% (active); in assay [19] it was -22.6% (active).

For the compound `O=C(CNc1nc(-c2ccccc2)cs1)Nc1ccc([N+](=O)[O-])cc1`, the growth in [1] is 10.8%; in assay [2], 11.7%; in [3], 17.7%; in assay [4], -39.6% (active); in assay [5], 18%; in assay [6], 53.9%. Besides, the growth is 16.6% in assay [7]; 13.1% in assay [8]; 21.8% in assay [9]; -20.4% (active) in [10]; 2.53% (active) in assay [11]; 12.3% in [12]. Further, the growth was 40.6% in assay [13]; 7.63% (active) in assay [14]; 1.69% (active) in assay [15]; 11.7% in assay [16]; -97.8% (active) in assay [17]; -88.2% (active) in assay [19].

Consider `Cc1cccc(-c2nc(Nc3ccccc3C(=O)O)c3ccccc3n2)c1`, for which the growth in assay [1] was 23%; in assay [2], 28.6%; in assay [3], 60.3%; in assay [4], 77%; in assay [5], 41.9%; in [6], 76.7%. In addition, the growth in assay [7] is 59.2%; in [8], 34.1%; in [9], 16.6%; in [10], 24.8%; in [11] it was 26.8%; in assay [12], -0.675% (active). Moreover, the growth in assay [13] is 44.6%; in assay [14], 35.5%; in assay [15], 24%; in assay [16], 22.7%; in assay [17], 27.1%; in assay [19], -15.1% (active).

Turning to `COc1cc(/C=C/C(=O)c2cc(OC)c(OC)c(OC)c2)ccc1Oc1nc(Nc2ccc(F)cc2)nc(N(C)C)n1`, the growth in [1] is -5.9% (active); in assay [2], -19.8% (active); in assay [3], -59.6% (active); in [4], -44.7% (active); in [5] it was 18.4%; in assay [6], 49.5%. Besides, the growth in assay [7] is -64.3% (active); in assay [8], 12.1%; in assay [9], 16.1%; in [10], -29.6% (active); in assay [11], 25.9%; in assay [12], -89.8% (active). Besides, the growth is -62.4% (active) in assay [13]; 1.14% (active) in assay [14]; 2.35% (active) in assay [15]; -77.6% (active) in [16]; -41.1% (active) in assay [18]; -39.6% (active) in [19].
